The list is not random: actives were taken first. Their share in the collection is about 3.3%.
ROMK primary = modulators of human ROMK potassium channel; Tet-inducible ROMK, thallium flux fluorescence; actives lie on both sides; B-score at 10 µM; P48048; 130,000 tested, 2% active;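 active = signal ratio slope over the read window, or its plate-corrected B-score, at least 3 SD from the plate mean, either direction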;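 also: B-score of the F/F0 ratio slope over 7 to 12 s after thallium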
Target sequence (P48048 whole entry, looked up): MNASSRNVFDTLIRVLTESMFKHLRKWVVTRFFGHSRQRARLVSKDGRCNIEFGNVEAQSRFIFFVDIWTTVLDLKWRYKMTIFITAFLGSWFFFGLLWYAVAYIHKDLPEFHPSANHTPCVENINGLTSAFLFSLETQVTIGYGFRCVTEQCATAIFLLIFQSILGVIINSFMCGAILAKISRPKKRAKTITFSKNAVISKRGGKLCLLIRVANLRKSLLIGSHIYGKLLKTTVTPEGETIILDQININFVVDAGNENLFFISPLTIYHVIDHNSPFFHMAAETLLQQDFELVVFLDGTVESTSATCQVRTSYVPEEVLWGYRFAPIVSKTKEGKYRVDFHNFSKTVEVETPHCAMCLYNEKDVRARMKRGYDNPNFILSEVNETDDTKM
PERK inh = blocks human PERK kinase. Q9NZJ5. CHO PERK-DD fusion, SEAP luminescence translation reporter. inhibition, % at 5.6 µM. 220,000 tested, 0.17% active. AID 1416;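 active = inhibition above the mean inhibition of all tested compounds plus 3 SD, set separately per screening campaign, cut at about 2.9% in these data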;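 also: PERK kinase domain activated by AP20187 dimerizer at 100 nM; 0% = DMSO with dimerizer and 100% = rapamycin at 8.4 µM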
Arbovirus inh = antivirals against arbovirus infection. arbovirus infection cell-based antiviral screen. inhibition, % at 10 µM. 200,000 tested, 0.37% active; in the data active = inhibition above about 30%
WT yeast gro inh = growth inhibition of WT yeast, mitochondrial fusion screen; mitochondrial fusion phenotypic screen, WT strain; inhibition, % at 10 µM; 190,000 tested, 2.1% active; AID 1362; in the data active = inhibition above about 58%; tested in S. cerevisiae
* = called active by the depositor; . = no result shown.

SMILES | ROMK primary | PERK inh | Arbovirus inh | WT yeast gro inh
CN(N)c1ccc2c(C(F)(F)F)cc(C(F)(F)F)nc2n1 | 1.2 | 0 | -6 | 21
Cc1ccc(-c2csc3nc[nH]c(=S)c23)cc1 | 10* | -1 | -7 | 1
COc1cc(C2Nc3c(F)cccc3C3C=CCC32)cc(Br)c1OC (centres undefined) | . | -1 | 4 | 12
Cc1ccc(C2C=C(c3ccccc3OC(F)F)Nc3ncnn32)cc1 (centres undefined) | . | -1 | 4 | 6
O=C(O)c1ccc(NC2=C(Cl)C(=O)c3ccccc3C2=O)cc1 | 0.73 | 0 | . | .
COc1ccc(N2CCN(CCCNC(=O)CC3Oc4ccc(C)cc4NC3=O)CC2)cc1 (centres undefined) | . | -1 | 2 | -16
C/C(=N\Nc1ccc(Cl)c(Cl)c1)c1ccc(-n2ccnc2)cc1 | -0.022 | 1 | -18 | 69*
CN1/C(=C\C=Nc2ccc3ccccc3c2)C(C)(C)c2ccccc21 | . | -1 | 24 | 77*
c1ccc(-n2cnc3cc(NCc4cccs4)ccc32)cc1 | . | 1 | -8 | -3
Cc1nc2ccc(C(=O)NCc3ccc4c(c3)OCO4)cc2s1 | . | -1 | -11 | 64*
CC1CCN(c2ccccc2NC(=O)c2ccc(F)cc2)CC1 | 0.33 | 1 | -7 | 72*
CN1CCN(NC(=S)NC(C)(C)CC(C)(C)C)CC1 | 0.77 | 1 | 22 | -11
Cc1cc(C)cc(NC(=S)Nc2ccc(Cl)c(Cl)c2)c1 | 0.59 | 0 | -23 | 65
CC(C)N1CCN(Cc2cccn2-c2nccs2)CC1CCO (centres undefined) | 0.47 | 0 | -1 | -9
Cc1ccc(C)c(N2CCN(C(=S)Nc3ccc4nc(N5CCN(C)CC5)cc(C)c4c3)CC2)c1 | 2.2 | 0 | -27 | 72*
Cc1cc(C)n(Cc2ccc(Cl)c(Cl)c2)c(=O)c1S(=O)(=O)c1ccccc1 | . | 1 | -8 | 3
CC(=O)c1c(C)[nH]c(C(=O)Nc2nc(-c3ccc(Cl)cc3)cs2)c1C | 0.79 | 0 | -8 | 86*
CC1(C)Cn2c(nnc2-c2cccc(O)c2)S1 | . | 1 | 3 | 3
C/C(=N\NC1=N[C@H]2CS(=O)(=O)C[C@H]2S1)c1ccccc1 | 0.55 | 3.3* | . | .
COc1cc(/C=N/Nc2ccc(Cl)c(C(=O)O)c2)ccc1OC(=O)c1cccs1 | 0.21 | -1 | -1 | 4
CC1(C)CC(c2nc(-c3ccc(Cl)cc3)cs2)CCS1 (centres undefined) | . | 1 | -11 | 66*
COc1ccc(C2=NN(C(N)=S)C(c3ccco3)C2)cc1 (centres undefined) | -0.45 | 0 | -3 | -3
COc1ccc(/C=C2\CC/C(=C\c3ccc(OC)cc3OC)C2=O)c(OC)c1 | -2.7* | 1 | -6 | 2
COc1ccc(C2=NOC(COc3ccc4c(C)cc(=O)oc4c3)C2)c(OC)c1 (centres undefined) | . | 0 | . | .
Cc1ccccc1N(CC(=O)N/N=C/c1cc(C)n(-c2ccccc2C)c1C)S(C)(=O)=O | 8.5* | -1 | 12 | -6
SMILES | ROMK primary | PERK inh | Arbovirus inh | WT yeast gro inh
Cc1sc2nc(CN(Cc3cccs3)C(=O)C3CC3)[nH]c(=O)c2c1C | . | -2 | 0 | -1
CCOC(=O)c1cnc2ccc(OCC)cc2c1N1CCN(c2ccccc2OC)CC1 | 2.3 | -2 | -40 | 79*
COCCNS(=O)(=O)c1cccc2cccnc12 | . | . | 7 | -4
O=C(CSc1nnc2ccccn12)NNC(=O)c1ccc(Br)cc1 | -0.72 | 1 | 10 | -2
C=CCn1c(CCC(O)CCCCC)n[nH]c1=S (centres undefined) | -0.0012 | 1 | 1 | -5
COc1ccc(OC)c(-n2c(C)ccc2-c2ccc(S(C)(=O)=O)cc2)c1 | 1.8 | -1 | -6 | 11
Oc1ccccc1CN(Cc1ccco1)CC(O)COCc1ccc(Cl)cc1 (centres undefined) | -1.9 | -1 | -42 | 68*
NS(=O)(=O)c1ccc(NN=C2CCCCC2)c([N+](=O)[O-])c1 | -0.0014 | 2 | -2 | -8
CCN(CC)c1ncnc2scc(C3COc4ccccc4O3)c12 (centres undefined) | . | 0 | 6 | 85*
COc1ccc(C(=O)/C=C/c2ccc(O)cc2)c(O)c1CC=C(C)C | 1.4 | 1 | -40 | 87*
COc1cc(CNCCc2c[nH]c3ccccc23)ccc1OCc1ccc(F)cc1 | -2.1 | -2 | -42 | 86*
COc1ccc(C(=O)NNC(=S)NC(=O)/C=C/c2cccs2)cc1 | 3.7* | 0 | -26 | 8
Fc1cccc(Cn2cc(C(=S)N3CCCCC3)c3ccccc32)c1 | . | 1 | -4 | 76*
CCN1CCc2nc3ccccc3c(C(=O)Nc3ccc(NC(C)=O)cc3)c2C1 | . | 1 | . | .
Cc1ccc(C(=O)OCCN2CCN(c3ncc(C(F)(F)F)cc3Cl)CC2)cc1 | . | 2 | 9 | 67*
Cc1ccc(N2C(=O)C(O)(C(F)(F)F)C3=C2CC(C)(C)CC3=O)cc1 (centres undefined) | . | 2 | -9 | -6
CCOc1c(CNCCN2CCOCC2)cccc1OC | 0.64 | 0 | -4 | -3
COC(=O)C1=CN(CCOC23CC4CC(CC(C4)C2)C3)C=C(C(=O)OC)C1c1ccsc1 | 0.61 | 0 | -13 | 68*
COc1cc(/C=N/NC(=Nc2ccc(C)cc2)c2nc3ccccc3s2)ccc1O | . | -1 | -30 | 75*
CC(C)Cn1cc(C(=O)NCC2CCCO2)c2c3ccccc3n(C)c2c1=O (centres undefined) | 0.044 | -1 | 6 | 4
O=C(Oc1c(Cl)cc(Cl)c2cccnc12)c1cccs1 | 0.0095 | 0 | -12 | 60*
CC1CCOC2(O1)C(=O)Nc1ccccc12 (centres undefined) | 0.085 | 0 | 5 | 7
C=CCn1c2ccccc2c2nnc(SCN3C(=O)c4ccccc4C3=O)nc21 | -0.26 | 0 | -2 | 17
Cc1csc(NC(=O)c2c(O)c3c(n(CC(C)C)c2=O)CCCC3)n1 | . | 2 | 55* | 63*
CCc1ccc(-n2c(SCC(=O)N3Cc4ccccc4CC3C(=O)O)nnc2-c2ccncc2)cc1 (centres undefined) | . | 3.4* | . | .
SMILES | ROMK primary | PERK inh | Arbovirus inh | WT yeast gro inh
COc1ccccc1/C=C/C=N/N1CCN(Cc2ccc(Cl)cc2)CC1 | -0.45 | 1 | -4 | 42
CCOC(=O)c1sc(NC(=S)NC(=O)c2ccccc2)c(C(=O)OCC)c1C | . | 0 | -10 | 4
Cc1cc(-c2csc3nc[nH]c(=S)c23)cc(C)c1C | 5.2* | -1 | -15 | 48
Cc1ccc(S(=O)(=O)Nc2ccc(NC(=O)Nc3cccc(C(F)(F)F)c3)cc2)cc1 | . | -1 | -41 | 16
COc1ccc2c(C=Nc3c(C)n(C)n(-c4ccccc4)c3=O)c(O)n(Cc3ccco3)c(=O)c2c1 | 0.28 | -1 | -10 | 6
CCC(C)NS(=O)(=O)c1ccc(-c2csnn2)s1 (centres undefined) | -0.64 | 0 | -5 | 11
CCNC(=S)NNC(=O)c1cc(-c2ccc(OCC)cc2)nc2ccccc12 | -0.37 | -1 | -23 | 66*
Cc1ccc2sc(N(CCCN(C)C)C(=O)c3nc4ccccc4s3)nc2c1C | -1.4 | 1 | -22 | 59*
O=C(Cn1cc(Cl)ccc1=O)c1ccc(Cl)cc1 | -0.75 | 1 | 3 | 16
COc1cc(NS(=O)(=O)c2ccc(Br)s2)cc(OC)c1 | . | 0 | -4 | 10
O=C(Nc1cccc(NC(=O)c2cccs2)c1)c1ccco1 | . | -1 | 64* | -12
O=C(Nc1ccccc1)Nc1cc(OCC(F)(F)F)cc(OCC(F)(F)F)c1 | . | -1 | -34 | 86*
COc1ccccc1/C=C/CN1CCCC(CO)(Cc2cccc(Cl)c2)C1 (centres undefined) | -2 | 1 | -31 | 65*
COc1ccc(OC)c(CNCCNC(=O)c2ccco2)c1 | 0.67 | 0 | 12 | -19
COc1ccc(Cl)cc1NC(=S)NCc1ccc(S(N)(=O)=O)cc1 | 0.16 | 0 | -5 | -9

Screens from PubChem BioAssay.
